Assay [1] deals with 5'-AMP-activated protein kinase catalytic subunit alpha-2 (Homo sapiens) (UniProt P54646). Particulars: at 1 µM.
In assay [2] the target is T1, NUAK family SNF1-like kinase 1 (Homo sapiens) (UniProt O60285).
T1 sequence (whole entry): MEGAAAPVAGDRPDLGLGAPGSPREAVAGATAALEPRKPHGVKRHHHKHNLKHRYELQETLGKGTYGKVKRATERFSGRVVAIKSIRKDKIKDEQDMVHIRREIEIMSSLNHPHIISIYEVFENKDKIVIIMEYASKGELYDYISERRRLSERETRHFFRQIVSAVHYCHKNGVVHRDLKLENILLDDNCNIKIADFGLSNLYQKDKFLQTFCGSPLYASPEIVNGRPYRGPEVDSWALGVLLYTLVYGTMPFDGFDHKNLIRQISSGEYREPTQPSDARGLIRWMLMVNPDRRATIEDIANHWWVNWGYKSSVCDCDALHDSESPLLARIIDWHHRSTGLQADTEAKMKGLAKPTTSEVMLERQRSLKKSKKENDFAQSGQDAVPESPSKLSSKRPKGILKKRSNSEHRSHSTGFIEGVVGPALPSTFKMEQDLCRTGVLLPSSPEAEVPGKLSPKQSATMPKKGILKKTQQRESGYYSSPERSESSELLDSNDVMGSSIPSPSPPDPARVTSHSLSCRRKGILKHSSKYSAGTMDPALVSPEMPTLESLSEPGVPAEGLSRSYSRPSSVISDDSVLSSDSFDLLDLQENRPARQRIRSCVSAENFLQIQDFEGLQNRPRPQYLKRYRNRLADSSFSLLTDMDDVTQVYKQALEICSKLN
Particulars: at 0.1 µM.

Assay [3] has as its target T1, NUAK family SNF1-like kinase 1 (Homo sapiens). Particulars: at 1 µM.
The target of assay [4] is T2, Serine/threonine-protein kinase BRSK1 (Homo sapiens) (UniProt Q8TDC3).
T2 sequence (whole entry): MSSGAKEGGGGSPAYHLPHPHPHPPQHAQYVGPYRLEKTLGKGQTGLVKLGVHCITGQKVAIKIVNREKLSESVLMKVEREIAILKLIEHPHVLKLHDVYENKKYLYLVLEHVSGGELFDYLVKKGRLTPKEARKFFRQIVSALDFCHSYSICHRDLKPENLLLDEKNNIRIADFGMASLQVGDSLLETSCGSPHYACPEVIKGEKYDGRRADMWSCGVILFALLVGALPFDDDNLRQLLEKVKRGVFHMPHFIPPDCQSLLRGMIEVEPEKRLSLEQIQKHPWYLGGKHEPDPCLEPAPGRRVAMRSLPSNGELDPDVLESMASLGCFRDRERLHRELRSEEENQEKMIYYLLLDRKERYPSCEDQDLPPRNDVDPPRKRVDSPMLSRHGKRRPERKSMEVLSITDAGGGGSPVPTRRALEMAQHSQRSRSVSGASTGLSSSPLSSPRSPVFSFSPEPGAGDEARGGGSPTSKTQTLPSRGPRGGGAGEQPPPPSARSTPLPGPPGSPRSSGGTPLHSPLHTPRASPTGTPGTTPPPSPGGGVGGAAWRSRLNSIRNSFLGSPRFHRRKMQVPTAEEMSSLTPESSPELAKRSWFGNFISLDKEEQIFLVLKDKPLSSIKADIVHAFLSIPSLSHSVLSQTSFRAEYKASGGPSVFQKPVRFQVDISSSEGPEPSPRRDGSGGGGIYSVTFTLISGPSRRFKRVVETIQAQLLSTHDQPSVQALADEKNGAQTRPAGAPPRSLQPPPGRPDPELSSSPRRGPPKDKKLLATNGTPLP
Particulars: at 0.1 µM.

The target of assay [5] is T2, Serine/threonine-protein kinase BRSK1 (Homo sapiens). Particulars: at 1 µM.
The target of assay [6] is T3, Serine/threonine-protein kinase BRSK2 (Homo sapiens) (UniProt Q8IWQ3).
T3 sequence (whole entry): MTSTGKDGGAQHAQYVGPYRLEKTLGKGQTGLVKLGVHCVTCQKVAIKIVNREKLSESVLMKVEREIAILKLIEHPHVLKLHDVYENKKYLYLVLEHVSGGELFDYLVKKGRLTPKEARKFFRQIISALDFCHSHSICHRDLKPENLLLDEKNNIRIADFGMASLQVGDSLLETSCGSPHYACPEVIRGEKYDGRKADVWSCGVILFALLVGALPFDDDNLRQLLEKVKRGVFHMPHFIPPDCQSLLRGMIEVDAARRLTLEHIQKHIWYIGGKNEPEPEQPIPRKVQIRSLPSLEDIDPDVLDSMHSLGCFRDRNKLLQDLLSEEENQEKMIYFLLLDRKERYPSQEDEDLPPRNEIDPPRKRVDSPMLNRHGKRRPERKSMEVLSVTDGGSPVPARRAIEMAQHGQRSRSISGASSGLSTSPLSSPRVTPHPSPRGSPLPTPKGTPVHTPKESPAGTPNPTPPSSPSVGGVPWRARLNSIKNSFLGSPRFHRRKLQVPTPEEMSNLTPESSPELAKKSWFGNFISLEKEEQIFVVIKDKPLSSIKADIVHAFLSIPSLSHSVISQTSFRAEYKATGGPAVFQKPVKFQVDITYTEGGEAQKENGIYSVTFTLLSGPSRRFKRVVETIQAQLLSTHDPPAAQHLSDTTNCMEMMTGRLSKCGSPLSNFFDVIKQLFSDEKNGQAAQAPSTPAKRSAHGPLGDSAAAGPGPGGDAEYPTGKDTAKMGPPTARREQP
Particulars: at 0.1 µM.

For assay [7], the target named is T3, Serine/threonine-protein kinase BRSK2 (Homo sapiens). Particulars: at 1 µM.
For assay [8], the target named is Calcium/calmodulin-dependent protein kinase type 1D (Homo sapiens) (UniProt Q8IU85). Particulars: at 0.1 µM.
Assay [9] has the same target. Particulars: at 1 µM.
In assay [10] the target is Calcium/calmodulin-dependent protein kinase type II subunit alpha (Homo sapiens) (UniProt Q9UQM7). Particulars: at 0.1 µM.
Assay [11] shares this target. Particulars: at 1 µM.
The target of assay [12] is Calcium/calmodulin-dependent protein kinase type II subunit delta (Homo sapiens) (UniProt Q13557). Particulars: at 0.1 µM.
Assay [13] has the same target. Particulars: at 1 µM.
In assay [14] the target is T4, Calcium/calmodulin-dependent protein kinase type IV (Homo sapiens) (UniProt Q16566).
T4 sequence (whole entry): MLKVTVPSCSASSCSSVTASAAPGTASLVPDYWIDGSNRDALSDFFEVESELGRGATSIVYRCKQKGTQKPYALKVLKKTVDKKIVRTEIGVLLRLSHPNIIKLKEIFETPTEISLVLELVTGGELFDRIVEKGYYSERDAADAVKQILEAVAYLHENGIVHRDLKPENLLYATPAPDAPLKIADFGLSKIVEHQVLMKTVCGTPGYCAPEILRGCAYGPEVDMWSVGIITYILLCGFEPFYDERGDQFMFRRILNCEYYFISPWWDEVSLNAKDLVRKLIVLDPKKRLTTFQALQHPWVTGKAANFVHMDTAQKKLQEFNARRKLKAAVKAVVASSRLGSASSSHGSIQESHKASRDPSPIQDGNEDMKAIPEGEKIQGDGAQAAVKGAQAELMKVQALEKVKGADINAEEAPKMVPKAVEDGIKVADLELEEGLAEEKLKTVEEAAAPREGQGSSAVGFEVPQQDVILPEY
Particulars: at 0.1 µM.

Assay [15] addresses T4, Calcium/calmodulin-dependent protein kinase type IV (Homo sapiens). Particulars: at 1 µM.
The target of assay [16] is T5, Serine/threonine-protein kinase Chk1 (Homo sapiens) (UniProt O14757).
T5 sequence (whole entry): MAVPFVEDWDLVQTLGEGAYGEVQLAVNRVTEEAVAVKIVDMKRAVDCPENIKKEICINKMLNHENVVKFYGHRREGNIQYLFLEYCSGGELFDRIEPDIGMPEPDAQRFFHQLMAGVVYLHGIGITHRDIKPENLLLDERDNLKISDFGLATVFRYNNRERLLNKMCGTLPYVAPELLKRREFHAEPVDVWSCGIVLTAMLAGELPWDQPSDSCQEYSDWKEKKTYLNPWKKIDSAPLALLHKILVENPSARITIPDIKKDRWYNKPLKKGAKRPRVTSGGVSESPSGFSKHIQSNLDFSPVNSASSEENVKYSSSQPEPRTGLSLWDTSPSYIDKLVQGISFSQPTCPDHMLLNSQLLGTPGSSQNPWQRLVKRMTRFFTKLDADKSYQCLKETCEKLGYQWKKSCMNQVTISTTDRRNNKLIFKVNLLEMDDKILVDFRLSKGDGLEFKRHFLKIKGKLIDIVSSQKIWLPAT
Particulars: at 0.1 µM.

For assay [17], the target named is T5, Serine/threonine-protein kinase Chk1 (Homo sapiens). Particulars: at 1 µM.
The target in assay [18] is Serine/threonine-protein kinase Chk2 (Homo sapiens) (UniProt O96017). Particulars: at 0.1 µM.
Assay [19] has the same target. Particulars: at 1 µM.
The target in assay [20] is Death-associated protein kinase 1 (Homo sapiens) (UniProt P53355). Particulars: at 0.1 µM.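 Further: reported figure is the mean inhibition of DAPK1.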
Sequence of Death-associated protein kinase 1 (Homo sapiens) (P53355 whole entry, looked up): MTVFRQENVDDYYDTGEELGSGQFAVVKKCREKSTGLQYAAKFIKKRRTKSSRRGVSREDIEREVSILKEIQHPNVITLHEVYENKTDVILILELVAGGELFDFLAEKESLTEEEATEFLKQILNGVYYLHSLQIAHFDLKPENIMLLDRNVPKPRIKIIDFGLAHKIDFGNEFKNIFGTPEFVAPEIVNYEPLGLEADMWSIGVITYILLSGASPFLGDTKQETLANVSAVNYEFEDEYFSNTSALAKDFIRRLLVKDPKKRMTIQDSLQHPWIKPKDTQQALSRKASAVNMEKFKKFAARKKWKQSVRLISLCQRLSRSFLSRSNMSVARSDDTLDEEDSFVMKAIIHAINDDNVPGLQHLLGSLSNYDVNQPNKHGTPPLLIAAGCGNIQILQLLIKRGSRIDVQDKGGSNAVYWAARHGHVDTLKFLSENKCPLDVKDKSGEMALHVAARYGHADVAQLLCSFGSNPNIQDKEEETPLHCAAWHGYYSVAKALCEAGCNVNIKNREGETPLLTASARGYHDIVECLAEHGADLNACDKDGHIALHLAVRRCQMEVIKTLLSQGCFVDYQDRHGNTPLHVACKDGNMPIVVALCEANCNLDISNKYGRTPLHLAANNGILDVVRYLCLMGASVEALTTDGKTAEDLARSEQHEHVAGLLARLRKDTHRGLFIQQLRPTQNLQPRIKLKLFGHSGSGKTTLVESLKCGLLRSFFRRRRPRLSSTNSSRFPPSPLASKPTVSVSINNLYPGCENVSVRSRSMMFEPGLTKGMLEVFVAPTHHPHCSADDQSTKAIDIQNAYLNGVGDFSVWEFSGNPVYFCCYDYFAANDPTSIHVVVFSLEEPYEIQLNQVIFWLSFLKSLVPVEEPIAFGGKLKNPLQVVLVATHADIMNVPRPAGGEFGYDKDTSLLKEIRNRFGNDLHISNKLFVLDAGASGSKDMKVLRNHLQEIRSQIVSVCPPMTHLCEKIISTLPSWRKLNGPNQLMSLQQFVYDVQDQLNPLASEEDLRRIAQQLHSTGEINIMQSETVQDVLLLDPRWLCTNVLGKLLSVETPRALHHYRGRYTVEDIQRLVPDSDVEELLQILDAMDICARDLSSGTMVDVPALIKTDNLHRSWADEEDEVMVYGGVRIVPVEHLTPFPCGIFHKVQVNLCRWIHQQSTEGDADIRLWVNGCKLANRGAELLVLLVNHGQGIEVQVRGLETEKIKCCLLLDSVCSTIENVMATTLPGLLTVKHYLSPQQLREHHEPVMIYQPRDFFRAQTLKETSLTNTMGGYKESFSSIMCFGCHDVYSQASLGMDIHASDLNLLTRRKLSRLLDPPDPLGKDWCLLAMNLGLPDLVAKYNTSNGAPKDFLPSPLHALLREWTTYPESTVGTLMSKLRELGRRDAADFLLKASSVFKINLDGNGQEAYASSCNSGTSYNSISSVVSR

Sequence of Calcium/calmodulin-dependent protein kinase type 1D (Homo sapiens) (Q8IU85 whole entry, looked up): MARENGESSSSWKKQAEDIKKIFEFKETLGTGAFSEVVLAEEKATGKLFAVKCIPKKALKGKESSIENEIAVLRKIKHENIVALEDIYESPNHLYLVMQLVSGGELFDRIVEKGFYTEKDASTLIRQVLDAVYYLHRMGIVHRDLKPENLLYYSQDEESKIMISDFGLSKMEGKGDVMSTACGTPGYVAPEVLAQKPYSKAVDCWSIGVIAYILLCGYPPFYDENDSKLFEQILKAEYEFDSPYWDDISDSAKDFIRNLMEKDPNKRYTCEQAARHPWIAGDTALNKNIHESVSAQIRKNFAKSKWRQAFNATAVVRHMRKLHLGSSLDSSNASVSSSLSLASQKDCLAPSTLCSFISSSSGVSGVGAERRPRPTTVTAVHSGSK
Sequence of Calcium/calmodulin-dependent protein kinase type II subunit delta (Homo sapiens) (Q13557 whole entry): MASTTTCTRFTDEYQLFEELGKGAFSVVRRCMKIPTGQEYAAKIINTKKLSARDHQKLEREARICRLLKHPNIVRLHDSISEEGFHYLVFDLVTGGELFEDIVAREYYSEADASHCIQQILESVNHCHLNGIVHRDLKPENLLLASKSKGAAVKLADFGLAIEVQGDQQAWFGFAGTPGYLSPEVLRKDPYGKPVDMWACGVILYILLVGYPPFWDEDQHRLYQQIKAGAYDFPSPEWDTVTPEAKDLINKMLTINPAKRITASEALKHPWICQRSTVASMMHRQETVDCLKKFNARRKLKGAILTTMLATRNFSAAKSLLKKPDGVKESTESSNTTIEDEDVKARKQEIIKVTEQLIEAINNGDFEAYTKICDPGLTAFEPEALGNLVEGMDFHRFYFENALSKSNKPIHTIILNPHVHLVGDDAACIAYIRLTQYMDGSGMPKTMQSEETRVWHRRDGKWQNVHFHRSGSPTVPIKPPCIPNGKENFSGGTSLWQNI
Sequence of 5'-AMP-activated protein kinase catalytic subunit alpha-2 (Homo sapiens) (P54646 whole entry, looked up): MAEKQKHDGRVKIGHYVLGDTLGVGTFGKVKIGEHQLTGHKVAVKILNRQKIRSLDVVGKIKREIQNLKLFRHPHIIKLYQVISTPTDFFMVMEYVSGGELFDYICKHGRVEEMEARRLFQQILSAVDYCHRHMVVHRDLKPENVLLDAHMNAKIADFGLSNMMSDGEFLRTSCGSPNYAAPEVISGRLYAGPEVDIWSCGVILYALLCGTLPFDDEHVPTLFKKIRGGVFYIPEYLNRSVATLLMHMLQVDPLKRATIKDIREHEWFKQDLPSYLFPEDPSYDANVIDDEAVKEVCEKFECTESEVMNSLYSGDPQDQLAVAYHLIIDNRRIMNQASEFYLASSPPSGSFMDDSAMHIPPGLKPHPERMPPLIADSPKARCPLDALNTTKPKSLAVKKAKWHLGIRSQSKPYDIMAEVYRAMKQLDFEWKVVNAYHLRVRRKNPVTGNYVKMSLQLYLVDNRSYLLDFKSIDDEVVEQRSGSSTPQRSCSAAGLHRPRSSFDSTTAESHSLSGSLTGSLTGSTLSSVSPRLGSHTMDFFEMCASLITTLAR
Sequence of Serine/threonine-protein kinase Chk2 (Homo sapiens) (O96017 whole entry): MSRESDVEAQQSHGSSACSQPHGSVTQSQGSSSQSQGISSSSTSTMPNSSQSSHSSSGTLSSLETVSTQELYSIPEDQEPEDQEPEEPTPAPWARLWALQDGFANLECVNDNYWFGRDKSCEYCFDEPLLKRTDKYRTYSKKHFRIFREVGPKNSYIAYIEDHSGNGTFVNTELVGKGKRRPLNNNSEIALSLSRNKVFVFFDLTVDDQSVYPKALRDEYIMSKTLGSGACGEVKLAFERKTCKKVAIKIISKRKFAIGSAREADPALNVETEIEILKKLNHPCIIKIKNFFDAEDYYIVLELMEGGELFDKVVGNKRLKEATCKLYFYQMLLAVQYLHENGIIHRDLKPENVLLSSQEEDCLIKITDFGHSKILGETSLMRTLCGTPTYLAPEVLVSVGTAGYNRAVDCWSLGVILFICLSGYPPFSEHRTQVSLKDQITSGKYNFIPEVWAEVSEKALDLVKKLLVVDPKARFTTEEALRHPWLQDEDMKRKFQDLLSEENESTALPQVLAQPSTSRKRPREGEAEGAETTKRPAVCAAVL
Sequence of Calcium/calmodulin-dependent protein kinase type II subunit alpha (Homo sapiens) (Q9UQM7 whole entry): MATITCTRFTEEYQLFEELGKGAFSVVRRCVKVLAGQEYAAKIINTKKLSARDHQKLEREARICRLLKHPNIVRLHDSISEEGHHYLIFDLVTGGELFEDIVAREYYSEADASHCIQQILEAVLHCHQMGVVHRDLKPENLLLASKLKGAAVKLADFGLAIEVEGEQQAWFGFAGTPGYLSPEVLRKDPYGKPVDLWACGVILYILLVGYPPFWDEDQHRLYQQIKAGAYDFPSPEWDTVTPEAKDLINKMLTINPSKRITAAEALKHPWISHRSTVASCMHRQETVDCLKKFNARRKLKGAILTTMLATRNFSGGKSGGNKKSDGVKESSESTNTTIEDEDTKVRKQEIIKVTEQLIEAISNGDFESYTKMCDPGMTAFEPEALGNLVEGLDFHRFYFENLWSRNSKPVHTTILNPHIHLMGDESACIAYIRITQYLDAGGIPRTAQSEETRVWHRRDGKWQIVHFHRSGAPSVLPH

As to `O=C(Nc1n[nH]c2nc(-c3ccc(O)cc3)c(Br)cc12)C1CC1`, the inhibition is 12.1% in [1]; 8.05% in [2]; 30.2% in assay [3]; 25.8% in [4]; 66.8% in assay [5]; 33.5% in assay [6]. Further, the inhibition in assay [7] was found to be 70.2%; in assay [8], 3.09%; in [9], 14.4%; in assay [10], 4.24%; in assay [11] it was 8.39%; in assay [12], 6.47%. Also, the inhibition was 20.1% in [13]; -0.14% in assay [14]; 2.12% in assay [15]; 8.74% in [16]; 16.8% in assay [17]; 2.09% in [18]. The inhibition in assay [19] was determined as 4.23%; in assay [20], 5.9%.
In the case of `COc1cccc(/C=N/Nc2ncnc3c2cnn3-c2cccc(OC)c2)c1`, the inhibition in [1] was 2.83%; in assay [2], 1.95%; in assay [3], 3.7%; in assay [4], 0.47%; in assay [5] it was -0.97%; in assay [6] it was 1.04%. Besides, the inhibition in assay [7] is 2.41%; in [8] it was -0.14%; in [9], 0.89%; in assay [10], 0.99%; in [11], 1.28%; in [12], 3.36%. Moreover, the inhibition in assay [13] was 6.18%; in assay [14], -0.53%; in assay [15] it was 0.8%; in [16] it was -0.79%; in assay [17], -1.62%; in assay [18], 3.83%. Further, the results for the inhibition in assay [19] and in assay [20] were 4.99% and -0.06%, respectively.
Consider `Cc1nnc(-c2ccc(C)c(-c3ccc(C(=O)NCc4ccc(Cl)cc4)cc3)c2)o1`, for which the inhibition in assay [1] was 3.56%; in [2], 1%; in assay [3] it was 4.79%; in assay [4], -2.13%; in [5], -2.87%; in assay [6], 1.17%. The inhibition in assay [7] was 2.51%; in assay [8] it was -1.49%; in assay [9], 0.04%; in [10], 2.6%; in [11] it was 3.22%; in [12], 2.75%. The inhibition in assay [13] turned out to be 2.68%; in assay [14], 0.34%; in assay [15] it was 0.46%; in [16], 1.36%; in assay [17] it was 2.22%; in assay [18] it was 1.43%. Also, the results for the inhibition in assay [19] and in assay [20] were 1.86% and 2.85%, respectively.
Take `CCc1cccc(CC)c1/C=C/c1cncc(C(=O)NC)c1`: the inhibition came out at 2.36% in [1]; 1.6% in [2]; 6.57% in [3]; 1.79% in [4]; 0.96% in assay [5]; 0.46% in assay [6]. In addition, the inhibition in assay [7] stood at 0.3%; in [8] it was 0.62%; in assay [9] it was 1.99%; in assay [10], 3.18%; in assay [11], 3.51%; in [12], 2.92%. Further, the inhibition in assay [13] was found to be 2.2%; in [14] it was 1.05%; in assay [15], 13.9%; in assay [16], 3.68%; in assay [17], 2.13%; in [18], 1.58%. For the same compound, the values for the inhibition in assay [19] and in [20] were 1.85% and 2.61%, respectively.
In the case of `C[C@@H](Oc1cc(-n2cnc3ccc(OCC4CCN(C)CC4)cc32)sc1C(N)=O)c1ccccc1Cl`, the inhibition is 13.7% in assay [1]; 30.2% in assay [2]; 71.9% in assay [3]; 28.5% in assay [4]; 60% in [5]; 38.5% in assay [6]. Also, the inhibition in assay [7] turned out to be 72.8%; in [8], 1.56%; in assay [9], 5.96%; in assay [10] it was 6.36%; in [11], 12.8%; in [12], 9.02%. Moreover, the inhibition in [13] is 38.1%; in [14], 0.69%; in assay [15] it was 3.44%; in assay [16] it was 7.19%; in [17], 10.4%; in [18] it was 2.55%. Moreover, the inhibition stood at 6.43% in [19] and 7.7% in assay [20].
Regarding `O=C1NC(=O)C(c2cccc(Cl)c2)=C1Nc1ccc(Cl)c(C(=O)O)c1`, the inhibition in assay [1] was -4.09%; in [2] it was -9.56%; in [3] it was 3.08%; in assay [4] it was -0.75%; in assay [5] it was 0.27%; in assay [6], 1.73%. The inhibition in assay [7] is 2.47%; in [8] it was -1.22%; in [9], -0.07%; in assay [10] it was 3.4%; in assay [11] it was 2.06%; in assay [12] it was 1.45%. The inhibition was 4.49% in assay [13]; -0.36% in [14]; -0.93% in assay [15]; 0.81% in [16]; 2.22% in [17]; 2.39% in assay [18]. Moreover, the inhibition in assay [19] was 3.13%; in [20] it was 3.48%.

A word on the inhibition: it is the relative decrease from the control value, in per cent.

These data come from ChEMBL document CHEMBL1961873, “Compounds: GSK PKIS; Assays: Nanosyn kinase panel” (2012).
